Holding throughout (assay): DAPPL (digital affinity profiling via proximity ligation, sequencing); 10 mM Tris-HCl pH 7.5, 50 mM NaCl, 1 mM DTT, 4% glycerol, room temperature, 30 min; GST-TFs on glutathione beads, 16-mer random dsDNA library, 0.1% formaldehyde crosslink after washing; high values mean tight binding
Conditions in all cases: protein: recombinant; tags: N-terminal GST; dsDNA, one strand shown

One test has as its target T1, GABPA (Homo sapiens, UniProt Q06546 1-454).
T1 sequence: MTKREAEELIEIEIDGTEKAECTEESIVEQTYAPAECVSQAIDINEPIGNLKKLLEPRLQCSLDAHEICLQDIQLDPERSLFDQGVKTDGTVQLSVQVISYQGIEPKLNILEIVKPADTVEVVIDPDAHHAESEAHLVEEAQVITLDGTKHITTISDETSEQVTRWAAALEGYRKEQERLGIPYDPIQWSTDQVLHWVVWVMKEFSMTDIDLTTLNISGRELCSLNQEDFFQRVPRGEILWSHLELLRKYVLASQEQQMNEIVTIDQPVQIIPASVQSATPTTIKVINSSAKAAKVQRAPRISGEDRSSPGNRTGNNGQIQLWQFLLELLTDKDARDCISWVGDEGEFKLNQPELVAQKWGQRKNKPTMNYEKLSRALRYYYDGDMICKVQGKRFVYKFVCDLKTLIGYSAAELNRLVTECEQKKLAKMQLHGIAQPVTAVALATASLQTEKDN
The essentials: (§1)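 Each value of binding signal is a hexamer's read frequency for a factor divided by the same hexamer's frequency in the tag-only sample. Barcoded, bead-captured GST fusions of human transcription factors made in yeast were pooled with that sample and incubated with 200 nmole of a random double-stranded 16-mer DNA library in Tris/NaCl/DTT/glycerol buffer at room temperature for 30 min. Washing, 0.1% formaldehyde crosslinking, proximity ligation, PCR and Illumina NextSeq500 sequencing followed.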

A further test concerns the target ELF1 (Homo sapiens, UniProt P32519 1-619). The essentials:
as §1

The next test has as its target T2, EHF (Homo sapiens, UniProt Q9NZC4 1-300).
T2 sequence: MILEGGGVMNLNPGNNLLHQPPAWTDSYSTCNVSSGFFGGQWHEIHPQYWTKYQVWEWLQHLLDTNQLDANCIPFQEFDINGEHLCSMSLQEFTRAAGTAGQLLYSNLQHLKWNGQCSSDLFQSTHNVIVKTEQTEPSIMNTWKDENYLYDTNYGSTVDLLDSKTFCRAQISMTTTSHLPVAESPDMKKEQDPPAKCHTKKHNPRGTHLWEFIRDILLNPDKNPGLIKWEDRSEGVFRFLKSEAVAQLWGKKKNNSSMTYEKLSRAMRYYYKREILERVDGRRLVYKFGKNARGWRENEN
The essentials:
as §1

The target of a further test is SPIB (Homo sapiens, UniProt Q01892 1-262). The method, boiled down:
as §1

The target in another test is T3, ELK3 (Homo sapiens, UniProt P41970 1-407).
T3 sequence: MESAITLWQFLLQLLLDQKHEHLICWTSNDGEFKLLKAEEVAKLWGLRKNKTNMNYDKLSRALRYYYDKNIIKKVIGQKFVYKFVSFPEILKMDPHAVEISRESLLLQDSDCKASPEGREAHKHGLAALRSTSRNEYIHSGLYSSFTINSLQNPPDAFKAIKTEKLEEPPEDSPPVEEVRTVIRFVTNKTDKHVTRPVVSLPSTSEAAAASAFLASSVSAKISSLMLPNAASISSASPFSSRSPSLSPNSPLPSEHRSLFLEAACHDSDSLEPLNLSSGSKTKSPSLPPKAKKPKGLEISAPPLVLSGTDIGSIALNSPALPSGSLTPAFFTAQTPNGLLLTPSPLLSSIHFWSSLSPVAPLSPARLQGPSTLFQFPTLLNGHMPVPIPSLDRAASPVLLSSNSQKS
The essentials:
as §1

The next test has as its target T4, SPIC (Homo sapiens, UniProt Q8N5J4 1-248).
T4 sequence: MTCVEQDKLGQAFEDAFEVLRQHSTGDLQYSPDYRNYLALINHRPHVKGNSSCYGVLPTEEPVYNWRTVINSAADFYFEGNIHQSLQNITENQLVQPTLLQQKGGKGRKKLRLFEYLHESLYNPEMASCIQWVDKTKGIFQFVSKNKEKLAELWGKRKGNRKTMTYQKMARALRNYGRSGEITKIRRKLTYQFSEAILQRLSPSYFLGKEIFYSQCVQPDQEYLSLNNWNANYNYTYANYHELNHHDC
The method, boiled down:
as §1

For another test, the target named is ELF4 (Homo sapiens, UniProt Q99607 1-663). The essentials:
as §1

The next test has as its target T5, ETV2 (Homo sapiens, UniProt O00321 1-342).
T5 sequence: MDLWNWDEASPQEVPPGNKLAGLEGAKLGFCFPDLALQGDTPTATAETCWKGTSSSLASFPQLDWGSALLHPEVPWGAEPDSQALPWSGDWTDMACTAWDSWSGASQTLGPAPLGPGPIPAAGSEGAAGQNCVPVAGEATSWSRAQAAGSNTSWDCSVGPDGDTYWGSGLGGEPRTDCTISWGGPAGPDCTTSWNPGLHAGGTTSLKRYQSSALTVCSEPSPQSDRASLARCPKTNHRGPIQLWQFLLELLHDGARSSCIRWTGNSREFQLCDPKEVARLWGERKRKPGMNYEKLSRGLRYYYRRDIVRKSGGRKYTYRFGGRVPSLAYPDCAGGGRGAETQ
The method, boiled down: as §1

A further test has as its target ETV1 (Homo sapiens, UniProt P50549 1-477). The essentials:
as §1

Another test concerns the target T6, ERF (Homo sapiens, UniProt P50548 1-548).
T6 sequence: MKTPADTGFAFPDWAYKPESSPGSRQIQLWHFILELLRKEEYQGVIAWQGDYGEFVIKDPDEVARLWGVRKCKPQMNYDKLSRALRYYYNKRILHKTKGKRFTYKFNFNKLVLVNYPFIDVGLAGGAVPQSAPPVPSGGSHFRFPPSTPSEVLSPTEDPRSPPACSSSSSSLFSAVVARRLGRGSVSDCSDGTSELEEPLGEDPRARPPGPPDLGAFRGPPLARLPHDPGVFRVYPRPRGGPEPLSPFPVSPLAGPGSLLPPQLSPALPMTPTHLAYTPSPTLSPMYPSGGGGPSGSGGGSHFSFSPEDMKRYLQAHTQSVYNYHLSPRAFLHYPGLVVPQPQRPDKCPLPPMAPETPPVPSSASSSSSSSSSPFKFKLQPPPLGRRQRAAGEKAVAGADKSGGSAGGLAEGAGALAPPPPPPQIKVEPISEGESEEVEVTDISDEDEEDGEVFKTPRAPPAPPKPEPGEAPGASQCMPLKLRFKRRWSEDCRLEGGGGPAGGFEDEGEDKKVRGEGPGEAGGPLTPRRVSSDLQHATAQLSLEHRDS
The method, boiled down:
as §1

A further test concerns the target T7, ELK4 (Homo sapiens, UniProt P28324-2 1-405).
T7 sequence: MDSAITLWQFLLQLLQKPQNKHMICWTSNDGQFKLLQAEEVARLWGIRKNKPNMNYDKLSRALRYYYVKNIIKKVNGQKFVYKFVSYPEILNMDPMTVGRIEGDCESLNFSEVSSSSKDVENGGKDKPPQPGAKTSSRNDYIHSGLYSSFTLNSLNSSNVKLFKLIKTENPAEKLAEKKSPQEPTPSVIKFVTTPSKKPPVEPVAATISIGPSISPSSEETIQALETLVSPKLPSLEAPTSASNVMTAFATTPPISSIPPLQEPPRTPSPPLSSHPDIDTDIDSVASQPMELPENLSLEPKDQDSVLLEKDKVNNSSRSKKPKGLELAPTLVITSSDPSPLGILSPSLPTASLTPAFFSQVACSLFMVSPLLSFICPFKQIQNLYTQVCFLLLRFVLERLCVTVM
The essentials: as §1

In a further test the target is T8, ETV3 (Homo sapiens, UniProt P41162-2 1-143).
T8 sequence: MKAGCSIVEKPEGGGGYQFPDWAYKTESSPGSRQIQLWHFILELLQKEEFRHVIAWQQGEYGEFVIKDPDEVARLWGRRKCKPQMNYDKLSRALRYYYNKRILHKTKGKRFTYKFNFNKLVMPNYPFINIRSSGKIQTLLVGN
The essentials:
as §1

The target of the next test is T9, ELK1 (Homo sapiens, UniProt P19419 1-428).
T9 sequence: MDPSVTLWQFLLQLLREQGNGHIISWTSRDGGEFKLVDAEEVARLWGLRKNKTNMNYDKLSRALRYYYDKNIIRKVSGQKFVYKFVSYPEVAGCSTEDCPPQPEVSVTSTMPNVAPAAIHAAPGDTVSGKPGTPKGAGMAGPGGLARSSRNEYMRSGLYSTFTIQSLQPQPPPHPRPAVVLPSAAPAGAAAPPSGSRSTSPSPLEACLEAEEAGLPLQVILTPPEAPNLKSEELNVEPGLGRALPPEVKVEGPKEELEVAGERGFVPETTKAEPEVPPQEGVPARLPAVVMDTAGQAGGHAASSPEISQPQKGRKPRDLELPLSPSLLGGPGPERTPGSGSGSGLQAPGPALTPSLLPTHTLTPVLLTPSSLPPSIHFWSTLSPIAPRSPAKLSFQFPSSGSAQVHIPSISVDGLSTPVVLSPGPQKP
The essentials: as §1

Another test addresses T10, ETV3L (Homo sapiens, UniProt Q6ZN32 1-361).
T10 sequence: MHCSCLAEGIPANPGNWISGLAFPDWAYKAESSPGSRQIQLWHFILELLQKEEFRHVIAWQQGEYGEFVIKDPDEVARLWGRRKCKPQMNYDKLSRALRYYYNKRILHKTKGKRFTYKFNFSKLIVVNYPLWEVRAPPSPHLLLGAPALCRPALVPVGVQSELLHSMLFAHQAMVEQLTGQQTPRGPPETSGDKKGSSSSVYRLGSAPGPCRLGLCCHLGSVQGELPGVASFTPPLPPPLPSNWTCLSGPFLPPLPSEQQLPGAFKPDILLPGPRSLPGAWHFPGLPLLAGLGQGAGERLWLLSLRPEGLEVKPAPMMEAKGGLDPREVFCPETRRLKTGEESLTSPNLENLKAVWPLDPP
The method, boiled down: as §1

In another test the target is T11, ETS2 (Homo sapiens, UniProt P15036 1-469).
T11 sequence: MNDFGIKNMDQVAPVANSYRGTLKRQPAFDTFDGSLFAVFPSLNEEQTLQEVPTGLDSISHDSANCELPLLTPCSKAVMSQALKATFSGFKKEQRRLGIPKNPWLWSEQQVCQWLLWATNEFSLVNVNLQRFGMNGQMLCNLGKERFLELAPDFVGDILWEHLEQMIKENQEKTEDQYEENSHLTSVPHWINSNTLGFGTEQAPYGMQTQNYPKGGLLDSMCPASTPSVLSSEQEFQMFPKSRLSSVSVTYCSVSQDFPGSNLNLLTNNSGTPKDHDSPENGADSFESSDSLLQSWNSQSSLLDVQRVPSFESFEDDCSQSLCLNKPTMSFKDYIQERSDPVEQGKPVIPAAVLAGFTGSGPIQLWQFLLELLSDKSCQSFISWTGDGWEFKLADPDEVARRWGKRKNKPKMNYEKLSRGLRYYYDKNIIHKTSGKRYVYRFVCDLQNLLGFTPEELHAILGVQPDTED
The method, boiled down: as §1

A further test concerns the target T12, ETV7 (Homo sapiens, UniProt Q9Y603 1-341).
T12 sequence: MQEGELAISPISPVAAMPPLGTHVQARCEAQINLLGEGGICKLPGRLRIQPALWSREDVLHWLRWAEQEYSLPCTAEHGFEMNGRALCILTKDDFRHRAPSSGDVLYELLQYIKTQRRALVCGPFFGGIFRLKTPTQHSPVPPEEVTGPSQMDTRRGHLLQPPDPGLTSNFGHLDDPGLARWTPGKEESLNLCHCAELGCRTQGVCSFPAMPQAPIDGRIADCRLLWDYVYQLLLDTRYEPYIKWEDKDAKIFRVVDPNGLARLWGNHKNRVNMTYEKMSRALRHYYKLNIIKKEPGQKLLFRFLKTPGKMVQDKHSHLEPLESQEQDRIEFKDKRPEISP
The essentials: as §1

Chain of ELF1 (P32519 whole entry): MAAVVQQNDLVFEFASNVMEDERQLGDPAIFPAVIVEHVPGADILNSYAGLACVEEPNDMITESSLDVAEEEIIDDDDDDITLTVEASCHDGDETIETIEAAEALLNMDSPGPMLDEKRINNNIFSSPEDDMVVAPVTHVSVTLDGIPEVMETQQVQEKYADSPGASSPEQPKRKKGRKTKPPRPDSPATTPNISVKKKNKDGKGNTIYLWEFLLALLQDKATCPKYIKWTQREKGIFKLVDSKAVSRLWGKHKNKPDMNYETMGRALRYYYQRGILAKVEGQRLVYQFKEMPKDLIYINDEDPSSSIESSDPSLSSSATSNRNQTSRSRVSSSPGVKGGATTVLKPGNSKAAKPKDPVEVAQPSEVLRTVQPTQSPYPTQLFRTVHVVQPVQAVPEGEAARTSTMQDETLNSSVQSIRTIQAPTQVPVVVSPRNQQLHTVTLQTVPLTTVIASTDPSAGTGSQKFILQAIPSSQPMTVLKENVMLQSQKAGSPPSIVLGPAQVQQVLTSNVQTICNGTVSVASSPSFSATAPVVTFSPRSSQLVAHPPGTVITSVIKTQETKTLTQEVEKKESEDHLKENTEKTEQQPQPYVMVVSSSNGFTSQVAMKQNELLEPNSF
Chain of ETV1 (P50549 whole entry): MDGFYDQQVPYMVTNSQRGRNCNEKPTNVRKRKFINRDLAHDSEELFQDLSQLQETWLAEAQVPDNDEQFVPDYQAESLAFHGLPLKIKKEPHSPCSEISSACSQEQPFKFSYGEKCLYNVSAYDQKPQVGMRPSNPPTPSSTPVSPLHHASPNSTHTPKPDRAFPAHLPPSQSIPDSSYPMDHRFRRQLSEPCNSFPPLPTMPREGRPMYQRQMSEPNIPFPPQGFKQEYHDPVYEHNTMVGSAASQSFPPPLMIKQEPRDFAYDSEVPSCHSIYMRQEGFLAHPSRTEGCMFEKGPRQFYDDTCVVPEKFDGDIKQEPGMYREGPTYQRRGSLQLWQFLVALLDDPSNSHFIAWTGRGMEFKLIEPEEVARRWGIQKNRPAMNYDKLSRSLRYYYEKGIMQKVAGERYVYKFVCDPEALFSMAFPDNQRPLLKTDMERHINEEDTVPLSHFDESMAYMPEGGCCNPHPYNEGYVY
Chain of ELF4 (Q99607 whole entry): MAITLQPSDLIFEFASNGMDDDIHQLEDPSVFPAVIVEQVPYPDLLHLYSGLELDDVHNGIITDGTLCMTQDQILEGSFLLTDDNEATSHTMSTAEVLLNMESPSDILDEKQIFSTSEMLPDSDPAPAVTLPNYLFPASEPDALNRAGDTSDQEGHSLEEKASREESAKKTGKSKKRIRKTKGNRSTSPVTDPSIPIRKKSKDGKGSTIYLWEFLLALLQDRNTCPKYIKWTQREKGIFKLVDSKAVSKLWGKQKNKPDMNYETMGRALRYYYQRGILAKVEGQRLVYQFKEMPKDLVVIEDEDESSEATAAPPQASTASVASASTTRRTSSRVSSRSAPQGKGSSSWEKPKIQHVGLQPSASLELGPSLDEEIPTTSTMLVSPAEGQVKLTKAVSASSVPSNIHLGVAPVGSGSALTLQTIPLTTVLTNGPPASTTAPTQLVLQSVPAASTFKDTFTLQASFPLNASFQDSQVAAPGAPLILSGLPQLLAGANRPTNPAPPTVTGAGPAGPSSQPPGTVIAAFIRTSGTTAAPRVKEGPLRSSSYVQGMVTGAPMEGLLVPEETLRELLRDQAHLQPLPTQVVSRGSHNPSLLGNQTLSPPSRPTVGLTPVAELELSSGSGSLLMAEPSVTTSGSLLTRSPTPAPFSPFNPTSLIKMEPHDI
Chain of SPIB (Q01892 whole entry): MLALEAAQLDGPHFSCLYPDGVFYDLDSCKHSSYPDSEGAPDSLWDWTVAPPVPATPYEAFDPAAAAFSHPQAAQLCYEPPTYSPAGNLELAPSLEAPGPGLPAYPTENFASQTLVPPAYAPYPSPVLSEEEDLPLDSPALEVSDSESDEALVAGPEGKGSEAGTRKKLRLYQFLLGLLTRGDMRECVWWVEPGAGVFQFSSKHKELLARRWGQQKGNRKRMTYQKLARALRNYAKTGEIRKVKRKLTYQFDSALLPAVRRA

With TTAGCC, the binding signal with GABPA is 1.01 fold enrichment (6-mer frequency, TF over GST control); with ELF1 it was 1.06 fold enrichment (6-mer frequency, TF over GST control); with EHF it was 1.03 fold enrichment (6-mer frequency, TF over GST control); with SPIB it was 1 fold enrichment (6-mer frequency, TF over GST control); with ELK3, 1.02 fold enrichment (6-mer frequency, TF over GST control); in the test with SPIC it was 1.04 fold enrichment (6-mer frequency, TF over GST control). Moreover, the binding signal with ELF4 was 1.01 fold enrichment (6-mer frequency, TF over GST control); with ETV2, 1.06 fold enrichment (6-mer frequency, TF over GST control); with ETV1, 1.02 fold enrichment (6-mer frequency, TF over GST control); in the test with ERF it was 1.07 fold enrichment (6-mer frequency, TF over GST control).
On to GTGGAA, for which the binding signal was 1.02 fold enrichment (6-mer frequency, TF over GST control) in the test with SPIC; 1.06 fold enrichment (6-mer frequency, TF over GST control) in the test with ELK4; 1.02 fold enrichment (6-mer frequency, TF over GST control) with ETV3.
Take TGATAA: the binding signal in the test with ELK1 was 1.04 fold enrichment (6-mer frequency, TF over GST control); with GABPA, 1.03 fold enrichment (6-mer frequency, TF over GST control); with ELF1 it was 1 fold enrichment (6-mer frequency, TF over GST control); in the test with EHF, 1.07 fold enrichment (6-mer frequency, TF over GST control); with SPIB it was 1.05 fold enrichment (6-mer frequency, TF over GST control); in the test with ELK3, 1.09 fold enrichment (6-mer frequency, TF over GST control). In addition, the binding signal in the test with SPIC was 1.04 fold enrichment (6-mer frequency, TF over GST control); with ELF4 it was 1.07 fold enrichment (6-mer frequency, TF over GST control); in the test with ELK4, 1.06 fold enrichment (6-mer frequency, TF over GST control); with ETV2 it was 1.02 fold enrichment (6-mer frequency, TF over GST control); with ETV1, 1.07 fold enrichment (6-mer frequency, TF over GST control); with ETV3L, 1.06 fold enrichment (6-mer frequency, TF over GST control). Further, the binding signal with ETS2 was 1.01 fold enrichment (6-mer frequency, TF over GST control); in the test with ETV7, 1.08 fold enrichment (6-mer frequency, TF over GST control); with ETV3 it was 1.05 fold enrichment (6-mer frequency, TF over GST control).

Source of the values: publication PMC7862700, “An all-to-all approach to the identification of sequence-specific readers for epigenetic DNA modifications on cytosine”.
